This is one part of a sample in which hits are shown more often than they occur.
DUSP3 inh – VHR1 phosphatase inhibitors, primary screen, biochemical, colorimetric, HTS; Dual specificity protein phosphatase 3 (Homo sapiens), P51452; recombinant VHR phosphatase, colorimetric substrate read-out; inhibition, % at 20 µM; 50,000 compounds, 0.7% hits; in the data active = inhibition above about 60%
Target sequence (P51452 whole entry, looked up): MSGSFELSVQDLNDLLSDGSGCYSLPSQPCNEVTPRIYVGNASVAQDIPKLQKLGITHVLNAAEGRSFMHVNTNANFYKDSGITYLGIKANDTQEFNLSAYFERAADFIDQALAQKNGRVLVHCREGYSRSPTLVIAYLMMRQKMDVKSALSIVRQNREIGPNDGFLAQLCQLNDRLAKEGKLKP
Large screens that a line does not name were inactive.

O=S(=O)(NCCCNS(=O)(=O)c1ccc(Cl)cc1)c1ccc(Cl)cc1	none
Cc1ccc(S(=O)(=O)c2cc(NS(=O)(=O)c3ccc(Cl)cc3)c3ccccc3c2O)cc1	none
CCN1C(=O)/C(=C/c2ccc(N3CCCC3)cc2)C(=O)NC1=S	none
COc1ccc(/C=C2\SC(N3CCCCCC3)=NC2=O)cc1OC	none
COc1ccccc1N1C(=O)C(=Cc2cccn2C)C(=O)NC1=S	DUSP3 inh 77
C=C(CC(Cc1ccccc1)C(=O)O)c1ccccc1 (stereo not drawn)	DUSP3 inh 97
CCc1[nH]nc(C(=O)N/N=C/c2ccccn2)c1C	none
O=C(NCCCCCCNC(=O)c1ccc(CN2CCOCC2)cc1)c1ccc(CN2CCOCC2)cc1	none
COc1cc(/C=C(\C#N)C(=O)Nc2ccc(F)cc2)ccc1O	none
Cn1cccc1/C=C1/C(=O)NC(=S)N(c2ccc(Cl)cc2)C1=O	DUSP3 inh 70
CC(=O)c1ccc(-n2c(C)ccc2C)cc1	none
Cc1cccc(Cl)c1OCCOCCNCCO	none
O=C1NN(c2ccccc2)C(=O)/C1=C\c1ccc(Cl)cc1	none
Cc1ccc(C(=O)Nc2ccc(C(=O)O)cc2)cc1S(=O)(=O)NC1CCCCC1	none
Cn1c(=O)cc2c3c(c(Nc4ccc(C=O)cc4)ccc31)C(=O)c1ccccc1-2	none
O=C(Nc1ccc2oc(-c3cccc(Cl)c3Cl)nc2c1)c1ccco1	none
S=C(NCCN1CCOCC1)Nc1ccccc1	DUSP3 inh 98.8
O=C(Nc1ccc(I)cc1)c1ccc(I)cc1	none
CSc1ccc(C2NC(=O)c3ccccc3N2)cc1 (stereo not drawn)	none
Cc1ccc(/C=C2\C(=O)NC(=S)N(c3ccc(Br)cc3)C2=O)o1	none
COc1ccc(N2C(=O)NC(=O)/C(=C\c3ccc(OCc4ccc(C(=O)O)cc4)c(OC)c3)C2=O)cc1	none
O=C(O)CCCC(=O)N1CCN(Cc2ccccc2)CC1	none
CCOc1ccccc1NC(=O)c1ccccc1	none
O=C1CSC2=NCN(c3cccc(Cl)c3)CN12	none
Cc1nc(SCC(=O)C2CC2)c(C#N)c(C)c1C	none
O=C1NC(=S)N(c2cccc(Br)c2)C(=O)/C1=C/c1ccc(Cl)cc1	none
CON(C)c1nc(OCCNC(=O)COc2ccc(Cl)cc2Cl)nc(N(C)C)n1	none
CC1CCN(c2ccc(C=C3C(=O)c4ccccc4C3=O)cc2[N+](=O)[O-])CC1	none
Cc1ccc(-c2cc(-c3cc(C)ccc3O)[nH]n2)cc1	none
N/C(=N/S(=O)(=O)c1ccc(Br)cc1)c1ccccc1	none
O=C1/C(=C\c2cccc(F)c2)SC(=S)N1Cc1ccccc1	none
CC(=O)c1cccc(NC(=O)c2cccc(OCc3ccccc3)c2)c1	DUSP3 inh 112
COc1ccc(/C=C/C(=O)c2ccc(F)cc2)c(OC)c1	none
CN1C(=O)C(O)(CC(=O)c2ccc(Br)cc2)c2ccccc21 (stereo not drawn)	none
Cc1ccc(OCC(=O)N2CCN(c3ccc([N+](=O)[O-])cc3)CC2)cc1	none
CN1CCN(Cn2c(O)c(N=NC(=O)CSc3nc4ccccc4o3)c3ccccc32)CC1	none
COCCNC(=O)COc1ccc(Cl)cc1Br	none
Cn1cccc1/C=C1/C(=O)NC(=S)N(c2cccc(Cl)c2)C1=O	DUSP3 inh 75
CCOC(=O)c1c(NC(=O)COc2cc(Cl)ccc2Cl)sc(C)c1C	none
Cc1cc([N+](=O)[O-])ccc1-c1ccc(/C=C2/C(=O)NC(=S)N(c3ccc(Cl)cc3)C2=O)o1	none
CC(C)(C)c1cc(C2=C(N3CCOCC3)C(=O)c3ccccc3C2=O)cc(C(C)(C)C)c1O	none
O=S(=O)(Nc1ccc(Oc2ccccc2)cc1)c1ccc(F)cc1	none
O=C(Nc1cccc2ccccc12)C1C2CCC3C(CCC21)C3(Cl)Cl (stereo not drawn)	none
O=C(COc1ccccc1)Nc1ccc(Br)c(Cl)c1	none
CCCOc1cccc(C(=O)Nc2cccc(C(=O)Nc3ccccc3C(=O)O)c2)c1	none
O=C(Nc1ccc(Br)cc1)c1cccc2c1C(=O)c1ccccc1-2	none
O=C1NC(=O)N(c2cccc(Br)c2)C(=O)/C1=C/c1ccc(-c2ccc(C(=O)O)cc2)o1	DUSP3 inh 100
CC(C)c1ccc(N2C(=O)NC(=O)/C(=C/c3ccc(Br)o3)C2=O)cc1	DUSP3 inh 82
O=C1NN(c2ccccc2)C(=O)/C1=C/c1ccc(-c2ccc(F)cc2)o1	none
CCN(CC)c1ccc(NC(=O)COc2ccc(C)cc2C)cc1	none
COc1cc(/C=N/n2cnnc2)ccc1OCCOc1ccc(C(C)(C)C)cc1	none
O=C1NN(c2ccc(F)cc2)C(=O)/C1=C\c1ccc(-c2cccc(C(=O)O)c2)o1	none
S=C(NCCN1CCOCC1)Nc1cccc(Cl)c1	none
CC(C)=C1C(=O)NN(c2ccccc2)C1=O	DUSP3 inh 83
COc1ccc(-c2ccc(/C=C3\C(=O)NC(=O)N(c4ccc(Cl)cc4)C3=O)o2)c([N+](=O)[O-])c1	none
O=C(c1cccs1)N(CCN(C(=O)c1cccs1)c1ccccc1)c1ccccc1	none

Screening data deposited in PubChem BioAssay by Sanford-Burnham Center for Chemical Genomics.
